# Test system: Plasmodium falciparum
# Assay: GSK_TCMDC: Inhibition of Plasmodium falciparum 3D7 in whole red blood cells, using parasite LDH activity as an index of growth. Test compounds present at 2uM
# Assay type: functional
row,Structure (SMILES),Inhibition
1,Cc1ccc(O)c(CN2CCCC(COC(c3ccc(F)cc3)c3ccc(F)cc3)C2)c1 (stereo not given),98%
2,CS(=O)(=O)c1ccc(CNCc2ccc(-c3cccc(-c4nc5ccccc5[nH]4)c3)cc2)cc1.O=C(O)C(F)(F)F,100%
3,COc1ccc2nccc([C@@H](O)CN3CCC(NS(=O)(=O)c4cc(Br)c(Br)s4)CC3)c2c1,92%
4,CS(=O)(=O)c1ccc(CNCc2cccc(-c3ccc(-c4nc5cc(C(F)(F)F)ccc5[nH]4)cc3)c2)cc1.O=C(O)C(F)(F)F,100%
5,CC(=O)Nc1cccc(C(=O)Nc2cccc(-c3csc(-c4nc5ccccc5[nH]4)c3)c2)c1,96%
6,COc1ccc2nccc([C@@H](O)CN3CCC(NCc4nc5cc(F)ccc5o4)CC3)c2c1.O=C(O)C(=O)O,100%
7,COc1cc(Cc2cnc(N)nc2N)cc(OCC(C)(C)C(=O)O)c1OC,89%
8,COc1cc(CCOc2c(C)nc(N)nc2N)cc(OC)c1OC.Cl,93%
9,CCCNCc1ccc(-c2ccc(CNC3Cc4ccccc4C3)cc2)nc1.O=C(O)C(F)(F)F,97%
10,O=S(=O)(c1cc(Cl)c(Cl)cc1Cl)N1CCCCC(c2ccc(C(F)(F)F)cc2)=N1,98%
11,CCCCCOc1ccc(N2C(N)=NC(N)=NC2(C)C)cc1.Cl,97%
12,CCc1c(C)nc(-n2nc(C)cc2NC(=O)CCc2ccccc2)[nH]c1=O,97%
13,CCN(CC)CCOc1ccc(N(Cc2ccc(C(C)(C)C)cc2)C(=O)c2ccc(Cc3ccccc3)cc2)cc1OC.Cl,99%
14,Fc1ccc(C(OCC2CCCN(Cc3cccc4cccnc34)C2)c2ccc(F)cc2)cc1 (stereo not given),98%
15,Cl.N[C@@H](CCNC1CCN(c2cccc(C(F)(F)F)c2)CC1)Cc1ccc(F)c(F)c1,100%
16,O=C(Nc1ccccc1)N1CCC(CN2CCOC(c3ccccc3)(c3ccccc3)C2)CC1,96%
17,COc1ccc2nccc(N/N=C/c3cccc([N+](=O)[O-])c3)c2c1,100%
18,Cc1nc2nc(N)nc(N)c2c(C)c1Cc1c(Cl)cccc1Cl.Cl,94%
19,N=C(N)NCCCN(Cc1ccccc1)c1ccc(Cl)cc1.O=S(=O)(O)O,100%
20,Br.N=c1n(CCN2CCCCC2)c2ccccc2n1CC(=O)c1cccc([N+](=O)[O-])c1,94%

row,Structure (SMILES),Inhibition
1,N#Cc1ccc(-c2ccc(OCC(O)CN3CCCN(Cc4cccc(O)c4Cl)CC3)cc2)cc1 (stereo not given),98%
2,Fc1ccc2[nH]c(-c3ccc(-c4ccc(CNCC5CCCO5)cc4)cc3)nc2c1.O=C(O)C(F)(F)F (stereo not given),100%
3,CNC(=O)C1Cc2c([nH]c3ccc(Cl)cc23)C2(CCN(CCc3ccccc3)CC2)N1 (stereo not given),98%
4,CCCCCCCN1CCC(NC(=O)Nc2ccnc3ccc(OC)cc23)C(C(=O)OCC)C1.O=C(O)C(=O)O (stereo not given),100%
5,Br.CN(CCON1C(=N)N=C(N)NC1(C)C)c1ccccc1,97%
6,N#Cc1ccc2[nH]c(-c3cc(-c4cccc(F)c4)cnc3N)nc2c1.O=C(O)C(F)(F)F,100%
7,CC(C)CCN(Cc1cncn1Cc1cccc(C(F)(F)F)c1)C(=O)c1ccccc1C#N,99%
8,Br.COc1cc(CCON2C(N)=NC(N)=NC2(C)C)cc(OC)c1OC,93%
9,N#CCCN1CCN(Cc2cccc(-c3ccc(-c4nc5ccccc5[nH]4)s3)c2)CC1.O=C(O)C(F)(F)F,96%
10,Cc1ccc(Cn2ncc(NC3CCNCC3)c(Cl)c2=O)cc1NC(=O)Nc1ccc(-c2ccccc2)cc1.O=C(O)C(F)(F)F,99%
11,c1ccc(CCNc2nc(NCC(c3ccccc3)c3ccccc3)c3nc[nH]c3n2)cc1,100%
12,Nc1c(-c2ccc(C(=O)NCCNCc3ccccc3)cc2)cnn1-c1ccc(C(F)(F)F)cc1.O=C(O)C(F)(F)F,85%
13,CN1CCN(CCCN(Cc2csc(-c3ccc(CNCc4ccccc4)cc3)n2)S(=O)(=O)c2cccc3cccnc23)CC1.O=C(O)C(F)(F)F,89%
14,Fc1ccc2[nH]c(-c3cccc(-c4ccc(CN5CCN(c6cnccn6)CC5)cc4)c3)nc2c1.O=C(O)C(F)(F)F,96%
15,Cc1ccc(Cn2nc(Cl)c(N3CCNCC3)cc2=O)cc1NC(=O)Nc1ccc(-c2ccccc2)cc1.O=C(O)C(F)(F)F,98%
16,CCn1cnc2c(N3CCCCS3(=O)=O)cc(C(=O)N[C@@H](Cc3ccccc3)[C@H](O)CNC3CCOCC3)cc21,99%
17,Cc1ccc(CN2CCCN(Cc3ccc(C(=O)Nc4ccc(Cl)cc4)cc3)CC2)s1.O=C(O)C(F)(F)F,85%
18,COc1cc2nc(NCCc3ccccc3)nc(NCCc3ccccc3)c2cc1OC,100%
19,CCCc1ccc(C(=O)N2C(c3nccs3)C(C(N)=O)CC2(CC(C)C)C(=O)O)cc1 (stereo not given),94%
20,Cc1c(S(=O)(=O)Nc2ccc3nccc(N4CC(C)NC(C)C4)c3c2)sc2ccc(Cl)cc12.Cl (stereo not given),92%
